# High-throughput results: PubChem, National Center for Advancing Translational Sciences (NCATS)
# Compounds with a hit are over-represented: about 6.2% of the library has one in this group of screens.
# HT1080NT lethal: kills 2HG-producing HT-1080-NT fibrosarcoma cells | AID 686970 | Potency, µM (series often up to 46.1 µM), without a hit: top-dose activity, negative = less viability, most hits filed as cytotoxic | hit rate 1.6% among 360,000 | HT-1080-NT fibrosarcoma viability, CellTiter-Glo ATP luminescence, 48 h;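 note: NT is the 2HG producing partner of a matched IDH1 knockdown line; 0% = DMSO-treated cells and -100% = media-only wells without cells; nearly all actives have a fitted effect of over 55% in size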
#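 Viability of the 2HG-overproducing fibrosarcoma line after 48 hours of compound exposure at 37 degrees C was determined by luminescence with CellTiter-Glo, and concentration-effect curves were then fitted and categorized.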
# KB-3-1 tox: KB-3-1 parental cell cytotoxicity. KB-3-1 viability, CellTiter-Glo ATP luminescence, 72 h. Potency, µM (series often up to 46.1 µM), hits mostly cytotoxic. hit rate 1.4% among 400,000. AID 1347075; note: % is set by controls: 0 for no effect and ±100 for the full control effect; nearly all actives have a fitted effect of over 60% in size
#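 Multi-concentration cytotoxicity screen in KB-3-1 cells grown in DMEM lacking phenol red with 10% FBS. After 72 h at 37 °C with compound, ATP-dependent luminescence was recorded.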
# KB-V1 cytotox: kills drug-selected multidrug resistant KB-V1 cells; KB-V1 MDR cells viability, CellTiter-Glo, 72 h; AID 1347076; hit rate 3.4% among 400,000; Potency, µM (top dose mostly 46.1 µM), actives largely listed as cytotoxic; note: % is set by controls: 0 for no effect and ±100 for the full control effect; nearly all actives have a fitted effect of over 60% in size
#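 KB-V1 cells (P-gp-expressing MDR subline of KB-3-1) in phenol-red-free DMEM with 10% FBS were exposed to library compounds over a concentration series for 72 h at 37 degrees C. Viability read by CellTiter-Glo luminescence; concentration-effect curves fitted after normalization.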
# ATXN2 expr inh: inhibitors of ATXN2 expression; Potency, µM (highest dose often 57 µM), for inactives: at the top dose activity change, negative = inhibition, usual class: inhibitors; HEK-293 ATXN2-luciferase reporter, luminescence, 24 h; AID 1745845; hit rate 0.72% among 360,000; note: % is set by controls: 0 for no effect and ±100 for the full control effect; nearly all actives have a fitted effect of over 55% in size
#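 ATXN2-luciferase reporter cells (luciferase flanked by upstream and downstream ATXN2 gene portions) were treated 24 h at 37 °C with compounds at up to 57 uM. SteadyGlo luminescence gave expression; GF-AFC fluorescence gave viability.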
# HT1080 IDH1KD tx: HT-1080 IDH1 knockdown cell toxicity (counter line) | HT-1080 IDH1 knockdown viability, ATP luminescence, 48 h | Potency, µM (doses to about 46.1 µM), inactives show at the top dose activity, negative = toxicity, most hits filed as cytotoxic | hit rate 2% among 360,000 | AID 686971;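 note: 0% = DMSO wells and -100% = cell-free medium wells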
#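 Luminescent ATP read-out (CellTiter-Glo, 10 min at room temperature) after 48 h compound exposure at 37 °C gave viability of IDH1-knockdown HT-1080 cells. Activity was normalised to DMSO and cell-free wells, then fitted as concentration-response curves.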
# ATXN viability: cell viability loss in ATXN counter-screen; S2 cells (HEK-293 line with an ATXN2-luciferase reporter) viability, CellTiter-Fluor protease fluorescence, 24 h; Potency, µM (titrated, usually from 56.7 µM), most hits filed as cytotoxic; hit rate 0.49% among 400,000; AID 651635; note: nearly all actives have a fitted effect of over 40% in size
# Active calls of the source: *; i = inactive; u = inconclusive; x = not tested or not shown; ! = a repeat was not active; [ ] = another dose, or the depositor's remark. Calls come from the whole dose curve; as a rule, active = well fitted curve in the direction sought with a large enough effect; inconclusive = small, poorly fitted or top-dose-only effect, or another doubt; inactive = no such curve, though single readings can be large; an effect the other way counts as inactive or inconclusive. Potency is the fitted concentration of half-maximal effect.
SMILES,HT1080NT lethal,KB-3-1 tox,KB-V1 cytotox,ATXN2 expr inh,HT1080 IDH1KD tx,ATXN viability
O=c1[nH]c2ccccc2n1C1CCN(C(c2ccnc3ccccc23)c2nnnn2-c2ccc3c(c2)OCCO3)CC1 (stereo not given),u,u,u,0.0%,16.4µM*,u
CCCC1CCCCN1 (stereo not given),x,x,x,10.7%,x,i
Cc1cc(-c2ccccc2)cc(-c2ccccc2)[n+]1CCc1ccccc1,-91.8%,u,i,u,-88.5%,u
NC(Cc1ccc(F)cc1)c1csc(Nc2ccccn2)n1 (stereo not given),u,i,u,u,23.1µM*,i
O=C1CN=C(c2ccccc2)c2c(sc3c2CCCC3)N1,u,i,u,-19.3%,23.1µM*,u
Cc1cccc(Cn2cccc(C(=O)Nc3nc4ccccc4s3)c2=O)c1,x,i,i,49.6%,x,i
CCCCCCCCCCCCCCCC[n+]1ccccc1,11.6µM*,5.8µM*!,u,31.6µM*!,10.3µM*,20µM*
CCCCc1ccc(NC(=O)c2cccn(Cc3ccc(Cl)cc3)c2=O)cc1,x,u,i,-12.1%,x,i
CCCCC[C@H]1CCCCC[C@@H](O)C[C@H](O)[C@H](O)/C=C/C(=O)O1,-2.1%,u,u,-20.3%,-27.4%,u
CN1CCC(OC(=O)c2ccccc2)CC1,6.2%,i,i,x,11.5%,u
N#Cc1ccc(Cn2cc(C=O)c3ccccc32)cc1,-3.5%,i,i,u,-4.1%,i
O=C1NC(=O)N(c2ccccc2)C(=O)/C1=C/c1ccc(Sc2ccccc2)o1,u,i,i,25.1µM*,u,u
CCCOc1ccc(C(=O)NC(=S)N2C[C@H]3C[C@H](C2)c2cccc(=O)n2C3)cc1,2.2%,i,i,15.9%,-1.1%,i
CCOC(=O)[C@]12Cc3c(cc(OC)c(OC)c3OC)[C@H]1N(C)C(=O)c1cc(OC)ccc12,14.6µM*,2.91µM*,3.66µM*,11.2µM*,u,x
CCCc1nc2ccc(Br)cc2c(=O)n1-c1ccc([N+](=O)[O-])c(C(F)(F)F)c1,u,u,16.4µM*,-35.2%,u,i
Cc1cccc(Cc2cnc[nH]2)c1C,x,x,x,1.7%,x,i
NC(Cc1ccc(F)cc1)c1csc(Nc2cnccn2)n1 (stereo not given),u,i,i,10.0%,-13.3%,i
COc1cc(C(=O)N/N=C/c2ccc(OC(=O)N3CCOCC3)cc2)cc(OC)c1OC,u,i,u,x,23.1µM*,i
Cc1cc(Cl)ccc1C(=O)C1CCCN(Cc2ccon2)C1 (stereo not given),0.0%,i,16.4µM*,-15.9%,1.3%,i
C[C@@H]1CC[C@@]2(OC1)O[C@H]1C[C@H]3[C@@H]4CC=C5C[C@@H](O[C@@H]6O[C@H](CO)[C@@H](O[C@@H]7O[C@@H](C)[C@H](O)[C@@H](O)[C@@H]7O)[C@H](O)[C@@H]6O[C@@H]6O[C@@H](C)[C@H](O)[C@@H](O)[C@@H]6O)CC[C@]5(C)[C@@H]4CC[C@]3(C)[C@@H]1[C@H]2C,x,x,x,12.2µM*,x,x
CC1=C(N2CC2)C(=O)C(CO)=C(N2CC2)C1=O,u,0.461µM*,0.259µM*,0.119µM*,0.0058µM*,2.67µM*
Cc1ccnc2c1NC(=O)c1cccnc1N2C1CC1,-12.1%,i,i,-22.5%,u,i
O=[N+]([O-])c1ccccc1-c1cc(-c2ccccc2)cc(-c2ccccc2)[n+]1Cc1ccccc1Cl,7.31µM*,9.2µM*,i,u,10.3µM*,u
CCC(=C(c1ccc(O)cc1)c1ccc(OCCN(C)C)cc1)c1ccccc1,0.3%,i,i,-1.0%,0.3%,i
CNCCCN1c2ccccc2CCc2ccccc21,u,i,u,u,u,u
SMILES,HT1080NT lethal,KB-3-1 tox,KB-V1 cytotox,ATXN2 expr inh,HT1080 IDH1KD tx,ATXN viability
CC[C@@]1(O)C(=O)OCc2c1cc1n(c2=O)Cc2cc3c(NC(=O)CN)cccc3nc2-1,2.31µM*,i,i,0.336µM*,1.84µM*,x
CCC1(O)C(=O)OCc2c1cc1n(c2=O)Cc2cc3cc(O)ccc3nc2-1 (stereo not given),0.731µM*,u,u,-74.1%,0.651µM*,x
CC(C)N(C(=O)CSc1nnc(-c2cc3ccccc3cc2O)n1Cc1ccco1)C(C)C,u,14.6µM*,3.26µM*,-15.4%,u,u
Cc1ccccc1-c1nc(CS(=O)CC(=O)N2CCC3(CC2)OCCO3)c(C)o1 (stereo not given),1.4%,i,13µM*,-1.7%,16.0%,i
OC(Cn1c2ccccc2c2ccccc21)C[n+]1cccc2ccccc21 (stereo not given),-7.5%[9.24 µM],u,i,u,20µM*,22.4µM*
COC(=O)c1nc(-c2ccc3c(n2)C(=O)C(N)=C(OC)C3=O)c(N)c(-c2ccc(OC)c(OC)c2O)c1C,u,u,10.3µM*,u,u,u
CN1CCc2cc3c(cc2[C@@H]1[C@@H]1OC(=O)c2c1ccc1c2OCO1)OCO3,x,x,x,x,x,i
Cc1cc(C)cc(N2C(=O)NC(=O)/C(=C\c3cccn3-c3ccccc3)C2=O)c1,-21.4%,u,18.4µM*,u,u,u
O=C(CCN1CCN(CCO)CC1)N1c2ccccc2Sc2ccc(C(F)(F)F)cc21,-8.4%,i,i,-21.7%,-26.7%,i
COc1cc(NS(=O)(=O)c2ccc3c(c2)oc(=O)n3C)cc(OC)c1OC,u,7.31µM*,u,u,u,u
O=Cc1cn(Cc2c(F)cccc2Cl)c2ccccc12,0.3%,u,16.4µM*,x,-12.4%,u
COc1ccc(-c2nn(-c3ccccc3)cc2C(=O)N2c3ccc(C)cc3C3CN(C)CCC32)cc1 (stereo not given),x,i,i,-26.1%,23.1µM*,i
CN(C)C(=O)Oc1ccnc2cc(Cl)ccc12,-1.3%,i,i,-4.9%,9.9%,i
O=C(O)CNC(=O)c1c(O)c2ccccc2n(Cc2ccccc2)c1=O,x,x,x,14.1%,x,x
CCC(C(=O)Nc1ccccc1F)N1C(=O)CN=C(c2ccccc2)c2ccccc21 (stereo not given),x,u,u,-30.0%,x,u
OCCN(CCO)CCO,x,x,x,x,x,i
COc1cc2c3cc1Oc1cc(ccc1O)C[C@@H]1c4c(cc(OC)c(O)c4Oc4cccc(c4)C[C@H]3N(C)CC2)CC[N+]1(C)C,x,x,x,x,x,i
CC(=NCc1ccc2c(c1)OCO2)c1c(O)n(-c2ccccc2)c(=O)[nH]c1=O,-1.7%,u,i,-19.6%,u,i
Cc1cccc(N2CCN(C(=O)CCCCn3c(=O)[nH]c4ccsc4c3=O)CC2)c1C,x,i,i,u,x,u
